The values that follow come from PubChem BioAssay (NCI).

Molecules are shown by their SMILES. The panel holds about 79,000 compounds, 15% with a hit somewhere; the sample as a whole holds those more often. Active and inactive are the calls of the source. Rule as the data show it: active = growth inhibition above about 70%; inactive = the rest.

The experiment in a line: NCI Yeast Anticancer Drug Screen. Data for the rad14 strain (AID 159).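 Also: 0% = growth of vehicle-treated control cultures.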 The note with it: S. cerevisiae rad14 strain growth inhibition, stronger effect = higher value. On the procedure:
Growth inhibition of yeast strains with defined genetic alterations is measured as a screen for potential anti-cancer activity. Selected strains with alterations in DNA damage repair or cell cycle control were exposed to compounds and growth inhibition was measured relative to vehicle treated controls. The strain used in this assay is rad14

As for `O=C(Nc1ccc(Cl)cc1)c1cc2cc(N=Nc3ccccc3Cl)ccc2oc1=O`, the growth inhibition is, setting by setting: (at 1.2 µM) 4% (inactive); (at 3.7 µM) 5% (inactive); (at 11.0 µM) 62% (inactive); (at 33.0 µM) 95% (active); (at 100.0 µM) 94% (active).
In the same order, the values of `Cc1cccc(C)c1NC(=O)C(C#N)C1=C(Cl)C(=O)c2ccccc2C1=O` (stereo not given) are -2% (inactive), 88% (active), 98% (active), 98% (active) and 97% (active).
In the same order, the values of `NCCOc1ccc(/C(=C(/Cl)c2ccccc2)c2ccccc2)cc1` are -16% (inactive), -18% (inactive), 72% (active), 98% (active) and 96% (active).
In the same order, the values of `O=C(C#Cc1ccccc1)Nc1ccccc1` are -3% (inactive), -9% (inactive), 4% (inactive), 67% (inactive) and 97% (active).
`C/C1=C/C2OC(=O)C3(C)C2C(CC2(C)OC1=CC2=O)OC3(O)C(C)C` (stereo not given): the growth inhibition reads like this: (at 1.2 µM) -27% (inactive); (at 3.7 µM) -20% (inactive); (at 11.0 µM) -34% (inactive); (at 33.0 µM) -39% (inactive); (at 100.0 µM) -16% (inactive).
For `Nc1ccc(N=Nc2ccc(-c3ccc(O)cc3)cc2)c2ccc(S(=O)(=O)O)cc12`, in that order: -1% (inactive), -1% (inactive), 4% (inactive), 11% (inactive) and 30% (inactive).
In the same order, the values of `CN(N=O)C(=O)Nc1ccc(C(=O)O)cc1` are -4% (inactive), 6% (inactive), -1% (inactive), 2% (inactive) and 8% (inactive).
For `CCCCCCCCN1COCC(COc2ccccc2C)OC1` (stereo not given), in that order: 0% (inactive), 1% (inactive), 1% (inactive), 22% (inactive) and 99% (active).
